In the library only some 2.8% were active in any assay of this set; here they are far more common.
SENP8 block-1: inhibitors of human SENP8 protease; Q96LD8; recombinant SENP8, Nedd8 substrate fluorescence; inhibition, % at 20 µM; actives 0.64% (n = 360,000); in the data active means inhibition mostly above about 40%, no sharp cut-off; inactive means mostly below about 27%
Target sequence (Q96LD8 whole entry, looked up): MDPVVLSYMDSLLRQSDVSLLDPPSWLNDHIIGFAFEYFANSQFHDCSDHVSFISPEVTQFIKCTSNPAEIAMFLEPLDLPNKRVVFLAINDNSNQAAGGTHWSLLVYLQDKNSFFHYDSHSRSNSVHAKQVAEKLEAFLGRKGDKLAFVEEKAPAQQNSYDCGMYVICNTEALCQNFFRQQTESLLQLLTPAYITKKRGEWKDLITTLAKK
SENP8 block-2: SENP8 protease inhibition. Q96LD8. purified SENP8, Z-RLRGG-aminoluciferin cleavage, luminescence. actives 1.2% (n = 330,000). inhibition, % at 10 µM. AID 2540; in the data active means inhibition above about 50%
SENP7 block: inhibitors of human SENP7 protease | Q9BQF6 | inhibition, % at 5 µM | recombinant SENP7, Z-RLRGG-aminoluciferin luminescence, 40 min | actives 1.5% (n = 330,000) | AID 434973;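 active means inhibition above about 50% at the single test dose, limit read from the data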;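 further: plate controls were DMSO with enzyme for no effect and no enzyme buffer wells for full effect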
Target sequence (Q9BQF6 706-1050 limits assumed): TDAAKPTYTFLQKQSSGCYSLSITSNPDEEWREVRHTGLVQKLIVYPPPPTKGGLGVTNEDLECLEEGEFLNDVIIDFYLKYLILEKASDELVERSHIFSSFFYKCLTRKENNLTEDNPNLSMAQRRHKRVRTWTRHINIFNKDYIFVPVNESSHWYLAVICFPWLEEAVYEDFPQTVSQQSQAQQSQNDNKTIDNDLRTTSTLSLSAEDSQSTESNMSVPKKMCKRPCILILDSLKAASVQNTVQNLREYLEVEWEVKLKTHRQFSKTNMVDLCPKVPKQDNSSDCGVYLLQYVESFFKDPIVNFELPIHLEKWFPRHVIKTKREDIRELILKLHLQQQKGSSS
HSP90 refold inh: HSP90 refolding inhibition in rabbit reticulocyte lysate; actives 0.91% (n = 290,000); luciferase refolding luminescence, 3 h; inhibition, % at 5.6 µM;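 active means inhibition above the screen-wide mean plus 3 SD, computed separately per campaign, cut at about 16% in these data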;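 further: 0% = DMSO wells and 100% = 60 µM geldanamycin wells; inhibitors lower the luminescence because luciferase stays unfolded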
SENP6 inh: blocks the human protease SENP6; AID 2599; Recombinant SENP6 catalytic domain, aminoluciferin luminescence; inhibition, % at 10 µM; Q9GZR1; actives 1.8% (n = 330,000);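 active means inhibition above about 50% at the single tested dose, limit read from the data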;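 further: plate controls were DMSO wells with enzyme for no effect and DMSO wells lacking enzyme for full effect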
HSP90 confirm: confirmation of HSP90 inhibitors | AID 1846 | rabbit reticulocyte lysate, luciferase refolding luminescence, 3 h | actives 64% (n = 2,300) | inhibition, % at 5.9 µM | shares compounds with HSP90 refold inh; in the data active means inhibition above about 18%;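 further: 0% = vehicle wells and 100% = reference inhibitor wells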
FLuc counter: blocks native firefly luciferase in HSP90 counter-screen; actives 48% (n = 2,300); shares compounds with HSP90 refold inh; purified native firefly luciferase, luminescence; inhibition, % at 5.9 µM;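 active means inhibition above the mean inhibition of all tested sample wells plus 3 SD, cut at about 10% in these data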;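 further: 0% = DMSO with luciferase and 100% = wells lacking luciferase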
SENP8 confirm: confirmation of human SENP8 protease inhibitors | shares compounds with SENP7 block | Recombinant SENP8, Z-RLRGG-aminoluciferin luminescence, 60 min | inhibition, % at 12.5 µM | actives 40% (n = 6,200) | AID 488912;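 active means mean inhibition across replicates above about 50%, limit read from the data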
SENP6 confirm: human SENP6 inhibition, confirmed; recombinant SENP6, Z-RLRGG-aminoluciferin luminescence; inhibition, % at 12.5 µM; AID 488915; shares compounds with SENP7 block; actives 58% (n = 6,200)
SENP7 confirm: confirmation of human SENP7 protease inhibitors | shares compounds with SENP7 block | actives 69% (n = 6,200) | inhibition, % at 12.5 µM | recombinant SENP7, Z-RLRGG-aminoluciferin luminescence, 40 min
Casp3 SENP sel: inhibits human caspase-3 in SENP selectivity test; shares compounds with SENP7 block; purified caspase-3, Z-DEVD-aminoluciferin luminescence, 60 min; inhibition, % at 12.5 µM; actives 60% (n = 6,200);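 active means mean inhibition above about 50%, limit read from the data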;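 further: plate controls were enzyme with DMSO for no effect and wells without caspase-3 for full effect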
Luc interf: counter-screen for SENP inhibitors: luminescence interference | inhibition, % at 12.5 µM | shares compounds with SENP7 block | actives 39% (n = 6,200) | Pre-incubated SENP8/Z-RLRGG-aminoluciferin, luciferase luminescence interference | AID 488919;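 active means mean inhibition above about 50% when retested at one dose, limit read from the data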;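 further: plate controls were DMSO wells with completed reaction for no effect and substrate without enzyme for full effect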
* = called active by the depositor; . = no result shown.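 How the source made its calls, unless noted: active means mean inhibition above about 50% in the one-dose retest (limit read from the data); inactive means the rest.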

SMILES	SENP8 block-1	SENP8 block-2	SENP7 block	HSP90 refold inh	SENP6 inh	HSP90 confirm	FLuc counter	SENP8 confirm	SENP6 confirm	SENP7 confirm	Casp3 SENP sel	Luc interf
CCOc1ccc(-c2cnc3ccccc3n2)cc1	-441	93*	98*	42*	96*	86*	80*	8	61*	79*	88*	58*
CC(=O)Nc1ccc(S(=O)(=O)N=S(C)(C)=O)cc1	6	-6	-5	-3	-2	.	.	.	.	.	.	.
COc1cc(OC)cc(C(=O)N[C@H](C(=O)OCC(=O)Nc2ccc(F)c(F)c2F)C(C)C)c1	27	1	-4	-1	-8	.	.	.	.	.	.	.
c1ccc(-c2nc(-c3ccccn3)no2)cc1	15	95*	101*	46*	96*	80*	70*	98*	99*	103*	99*	97*
Oc1c(Cl)cccc1C=Nc1cc(C(F)(F)F)ccc1N1CCCC1	8	5	1	-1	1	.	.	.	.	.	.	.
Cc1ccccc1NC(=O)c1ccc2c(c1)OCCO2	23	-3	0	2	22	.	.	.	.	.	.	.
O=C(Nc1ccccn1)c1ccc(C(=O)c2ccccc2)cc1	9	19	45	.	50	.	.	.	.	.	.	.
O=C(O)c1ccc(N/N=C/c2cc(Br)cs2)cc1	-29	97*	100*	50*	99*	70*	71*	98*	99*	102*	46	97*
COc1ccc(CNC(=O)C2CC(c3cccc([N+](=O)[O-])c3)=NO2)cc1 (stereo unspecified)	19	1	-6	-2	5	.	.	.	.	.	.	.
Cc1cccc(N/N=C(\C#N)S(=O)(=O)C(C)(C)C)c1	23	.	.	0	.	.	.	.	.	.	.	.
O=C(CCc1nc2ccccc2[nH]1)Nc1ccc2c(c1)OCO2	18	-1	1	-4	7	.	.	.	.	.	.	.
CCOC(=O)c1ccc(NC(=O)C2CCN(C(=O)c3ccc(OC)c(OC)c3)CC2)cc1	22	-3	-3	-2	-5	.	.	.	.	.	.	.
COc1ccc(C(=O)Oc2cc(/C=N/NC(N)=S)ccc2OC)cc1	18	10	3	2	-2	.	.	.	.	.	.	.
CCCCCCCCOC(=O)C(NC(=O)CCC(=O)Nc1ccc(S(N)(=O)=O)cc1)C(O)c1ccccc1 (stereo unspecified)	14	3	13	-6	7	.	.	.	.	.	.	.
O=C(O)COc1ccccc1/C=N/Nc1ccc(S(=O)(=O)N2CCOCC2)cc1[N+](=O)[O-]	29	-5	-8	3	-9	.	.	.	.	.	.	.
CC1(C)Oc2ccc(NC(=O)C3COc4ccccc4O3)cc2O1 (stereo unspecified)	30	27	48	27*	66*	49*	44*	72*	72*	93*	71*	77*
CCOC(=O)c1cnc(Nc2nc3ccccc3o2)nc1C	0	80*	95*	18*	84*	86*	75*	74*	75*	99*	93*	34
O=C(NC1=NCCS1)C1COc2ccccc2O1 (stereo unspecified)	21	64*	85*	79*	82*	92*	81*	77*	76*	95*	94*	85*
O=C(NCc1ccccn1)c1cc2c(ccc3ccccc32)oc1=O	-415	-11	4	0	-15	.	.	.	.	.	.	.
CCCc1ccc(-c2ccc(C(=O)O)cc2)nc1	7	59*	67*	50*	69*	56*	26*	70*	66*	90*	73*	70*
O=C(Nc1ccc2c(c1)OCCO2)c1ccccn1	2	82*	89*	25*	89*	67*	53*	89*	89*	100*	97*	92*
Cc1ccc[n+](CC(=O)c2cc3ccccc3oc2=O)c1	-96	1	5	1	5	.	.	.	.	.	.	.
Cc1ccc(NC(=O)c2ccc3c(c2)OCCO3)cc1C	9	86*	92*	42*	91*	68*	61*	-11	86*	98*	86*	88*
Fc1cccc(Cc2noc(CN3CCOCC3)n2)c1	15	0	-4	-3	14	.	.	.	.	.	.	.
COC(=O)c1ccc2nc(-c3cccc(N)c3)cn2c1	-15	42	66*	36*	23	71*	54*	60*	62*	86*	86*	69*
SMILES	SENP8 block-1	SENP8 block-2	SENP7 block	HSP90 refold inh	SENP6 inh	HSP90 confirm	FLuc counter	SENP8 confirm	SENP6 confirm	SENP7 confirm	Casp3 SENP sel	Luc interf
Cc1ccc(NC(=O)CSc2nnc(C)c(=O)[nH]2)cc1C	8	-3	-1	-5	8	.	.	.	.	.	.	.
CN(c1ccccc1)S(=O)(=O)c1cccc(C(=O)Nc2ccc3c(c2)CCC3)c1	13	4	8	4	6	.	.	.	.	.	.	.
CCN(CC)c1ccc(/C=N/N2C(=O)c3ccccc3C2=O)cc1	-4	33	45	1	63*	.	.	-6	16	-5	-1	-1
CC(=O)c1sc(NC(=O)c2ccc(Cl)cc2)nc1C	-27	37	72*	42*	0	25*	-16	17	18	7	25	9
COc1ccc2cc(-c3ccccc3)ncc2c1	-194	92*	98*	20*	95*	24*	10*	79*	95*	96*	86*	33
COc1ccc(C(=O)/C=C/Nc2cc(C)ccn2)cc1	-319	95*	95*	31*	95*	68*	55*	12	99*	103*	96*	47
NS(=O)(=O)c1ccc(NC(=O)c2ccc3c(c2)CCCC3)cc1	6	-5	-3	-8	-3	.	.	.	.	.	.	.
NC(=O)c1ccccc1OCc1nnc(-c2ccccc2Br)o1	0	0	-7	-3	6	.	.	.	.	.	.	.
c1ccc(-c2cc(-c3nc(-c4ccccn4)no3)c3ccccc3n2)cc1	-290	2	7	2	0	.	.	.	.	.	.	.
COc1ccc(/C=N/NC(=O)c2ccc(NC(=O)c3cccc([N+](=O)[O-])c3)cc2)c(C(=O)O)c1OC	-18	-7	-3	-4	-5	.	.	.	.	.	.	.
Cc1ccc(O)c(-c2cc(-c3ccc(F)cc3)no2)c1	-314	57*	81*	-3	77*	.	.	24	68*	56*	68*	4

Bioassay records (PubChem BioAssay)
